Consider 16 compounds from publication PMC5540273 (PLoS ONE, 2017).

In one experiment the test system is T1, PYK2.
T1 construct: gene PTK2B
The following applies: concentration: 1 μM, replicates: in singlicate, n = 1.

The next experiment relates to QSK. The following applies: concentration: 1 μM, replicates: in singlicate, n = 1.
The test system of another experiment is RAF1. To be noted: concentration: 1 μM, replicates: in singlicate, n = 1.
The test system of a further experiment is RET. To be noted: concentration: 1 μM, replicates: in singlicate, n = 1.
Another experiment deals with RIOK1. To be noted: concentration: 1 μM, replicates: in singlicate, n = 1.
In the next experiment the test system is RIOK2. The following applies: concentration: 1 μM, replicates: in singlicate, n = 1.
In a further experiment the test system is RIOK3. The following applies: concentration: 1 μM, replicates: in singlicate, n = 1.
For the next experiment, the system named is RIPK1. To be noted: concentration: 1 μM, replicates: in singlicate, n = 1.
A further experiment has as its system RIPK2. The following applies: concentration: 1 μM, replicates: in singlicate; n = 1.
A further experiment has as its system RIPK4. The following applies: concentration: 1 μM, replicates: in singlicate, n = 1.

SMILES strings stand for the structures. Several values for one entry are separate records, joined by “and”; a condition that tells them apart may be missing. Identical values can stand only once. Like-named read-outs stand apart in the source and are kept apart here.
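Note: KINOMEscan kinase panel screen.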

Consider `O=c1cc(N2CCOCC2)nc2n(Cc3cccc4ccccc34)ccn12` [GSK2333389], for which the “%Inh” value with PYK2 turned out to be 17%; with QSK, 7%; with RAF1 it was 0%; in the experiment on RET, 80%; in the experiment on RIOK1, 8%; in the experiment on RIOK2, 47%. The “%Inh” value in the experiment on RIOK3, in the experiment on RIPK1, in the experiment on RIPK2 and with RIPK4 was 0% each time.

For the compound `O=c1cc(N2CCOCC2)nc2n(Cc3cccc(F)c3)ccn12` [GSK2297430], the “%Inh” value in the experiment on PYK2 was 22%; in the experiment on QSK, 0%; in the experiment on RAF1, 0%; in the experiment with RET, 31%; in the experiment with RIOK1 it was 35%; with RIOK2 it was 11%. Further, the “%Inh” value in the experiment on RIOK3 is recorded as 35%; in the experiment on RIPK1, 0%; in the experiment with RIPK2, 0%; in the experiment on RIPK4 it was 0%.

On to `NCCNS(=O)(=O)c1ccc(-c2ccnc3[nH]ccc23)cc1` [GSK977617], for which the “%Inh” value with PYK2 (1 µM) is 31% and 21%; with QSK (1 µM), 6% and 15%; in the experiment on RAF1 (1 µM), 2% and 0%; in the experiment on RET (1 µM), 28% and 19%; with RIOK1 (1 µM) it was 91.4%; with RIOK2 (1 µM), 93.8% and 88%. The “%Inh” value was 78% and 84% with RIOK3 (1 µM); 9% and 8% with RIPK1 (1 µM); 0% in the experiment with RIPK2; 50% and 29% in the experiment on RIPK4 (1 µM).

On to `CSc1ccc(-c2cc3ncnc(SCC(=O)O)c3s2)cc1`, for which the “%Inh” value in the experiment with PYK2 was 13%; in the experiment with QSK, 0%; with RAF1, 0%; with RET it was 8%; in the experiment on RIOK1, 0%; with RIOK2 it was 0%. Besides, the “%Inh” value in the experiment on RIOK3, in the experiment with RIPK1, in the experiment on RIPK2 and in the experiment on RIPK4 was 0% each time.

Take `CCn1cnc2c(N)ncnc21` [GW345098]: the “%Inh” value in the experiment on PYK2 was found to be 8%; with QSK, 13%; in the experiment with RAF1, 3%; in the experiment on RET, 0%; with RIOK1 it was 30%; in the experiment on RIOK2, 6%. For the same compound, the “%Inh” value worked out at 8% in the experiment on RIOK3, 11% in the experiment on RIPK1, 1% with RIPK2 and 6% in the experiment with RIPK4.

As to `c1ccc(-c2n[nH]cc2-c2ccnc3ccccc23)nc1` [GW271431], the “%Inh” value in the experiment on PYK2 amounted to 9%; with QSK it was 0%; in the experiment on RAF1, 2%; with RET it was 0%; with RIOK1, 58%; in the experiment on RIOK2 it was 11%. The “%Inh” value with RIOK3 was 26%; in the experiment with RIPK1, 20%; in the experiment with RIPK2, 23%; in the experiment on RIPK4, 2%.

With `COc1ccc(COc2cc(-n3cnc4ccccc43)sc2C(N)=O)cc1` [GSK1024304], the “%Inh” value is given as 0% in the experiment with PYK2; 0% in the experiment with QSK; 4% in the experiment with RAF1; 26% in the experiment with RET; 0% in the experiment with RIOK1; 80% in the experiment with RIOK2. The “%Inh” value with RIOK3 amounted to 0%; in the experiment on RIPK1, 4%; in the experiment on RIPK2 it was 0%; in the experiment with RIPK4, 0%.

As to `Cc1nnc(-c2ccc(C)c(-c3ccc(C(=O)Nc4ccc(NS(C)(=O)=O)cc4)cc3)c2)o1` [GW702865], the “%Inh” value with PYK2 was 0%; in the experiment with QSK, 0%; with RAF1, 2%; in the experiment with RET it was 45%; in the experiment on RIOK1, 22%; in the experiment with RIOK2, 0%. The “%Inh” value in the experiment with RIOK3 turned out to be 27%; in the experiment on RIPK1 it was 36%; in the experiment with RIPK2 it was 14%; in the experiment on RIPK4, 0%.

Consider `O=c1cc(N2CCOCC2)nc2n(Cc3cccc(C(F)(F)F)c3)ccn12` [GSK2297543], for which the “%Inh” value came out at 3% with PYK2; 3% in the experiment on QSK; 5% in the experiment with RAF1; 0% in the experiment with RET; 26% in the experiment with RIOK1; 7% in the experiment on RIOK2. Further, the “%Inh” value with RIOK3 turned out to be 19%; in the experiment on RIPK1, 10%; with RIPK2 it was 12%; in the experiment on RIPK4 it was 0%.

In the case of `O=c1cc(N2CCOCC2)nc2n(Cc3cccc(Cl)c3Cl)c(C3CC3)nn12` [GSK2358994], the “%Inh” value was determined as 0% in the experiment with PYK2; 0% with QSK; 0% in the experiment on RAF1; 8% in the experiment with RET; 13% in the experiment with RIOK1; 25% with RIOK2. Further, the “%Inh” value was found to be 37% in the experiment with RIOK3, 0% in the experiment with RIPK1, 0% in the experiment on RIPK2 and 16% in the experiment with RIPK4.

For `O=C(Nc1n[nH]c2cc(-c3cccc(F)c3)ccc12)C1CC1` [SB-735464], the “%Inh” value was determined as 0% in the experiment with PYK2; 28% in the experiment with QSK; 15% in the experiment with RAF1; 0% in the experiment with RET; 66% in the experiment with RIOK1; 40% in the experiment on RIOK2. For the same compound, the “%Inh” value was 0% in the experiment on RIOK3, 38% in the experiment on RIPK1, 0% with RIPK2 and 18% in the experiment on RIPK4.

Take `O=C(c1ccc(-c2cc(-c3c[nH]nc3-c3ccccn3)ccn2)cc1)N1CCOCC1` [GW812171]: the “%Inh” value amounted to 0% in the experiment with PYK2; 0% in the experiment on QSK; 9% with RAF1; 0% with RET; 8% in the experiment with RIOK1; 0% in the experiment with RIOK2. The “%Inh” value with RIOK3 turned out to be 7%; in the experiment on RIPK1, 0%; in the experiment on RIPK2, 1%; in the experiment with RIPK4, 2%.

On to `CC(=O)Nc1ccc(COc2ccc(Nc3ccnc4cc(-c5ccccn5)ccc34)cc2)cc1.Cl` [GW440148], for which the “%Inh” value in the experiment on PYK2 was determined as 0%; in the experiment with QSK, 0%; with RAF1, 5%; in the experiment with RET, 2%; with RIOK1 it was 13%; in the experiment on RIOK2 it was 0%. Also, the “%Inh” value is 35% in the experiment on RIOK3, 22% with RIPK1, 93.2% in the experiment on RIPK2 and 19% in the experiment with RIPK4.

Take `Cc1ccc(NC(=O)c2ccnc(N3CCN(C)CC3)c2)cc1-c1ccc(C(=O)NCC2CC2)cc1` [GW775604]: the “%Inh” value with PYK2 amounted to 0%; with QSK, 0%; in the experiment with RAF1, 10%; in the experiment on RET, 0%; in the experiment with RIOK1, 0%; with RIOK2, 0%. The “%Inh” value with RIOK3, with RIPK1, with RIPK2 and in the experiment with RIPK4 was 0% in each case.

For the compound `Cl.Oc1cccc(Nc2ccnc3cc(-c4ccncc4)ccc23)c1` [GW494601], the “%Inh” value with PYK2 is listed as 0%; with QSK, 63%; with RAF1 it was 22%; in the experiment on RET it was 99.9%; in the experiment on RIOK1, 0%; in the experiment with RIOK2 it was 0%. The “%Inh” value with RIOK3 was 0%; in the experiment with RIPK1, 15%; in the experiment with RIPK2, 83%; in the experiment with RIPK4 it was 47%.

Turning to `Fc1ccc(-c2nn3c(OCC(F)(F)F)cccc3c2-c2ccncc2)cc1` [GW514784], the “%Inh” value with PYK2 amounted to 1%; with QSK, 0%; in the experiment on RAF1, 8%; with RET it was 0%; with RIOK1, 39%; in the experiment on RIOK2 it was 0%. For the same compound, the “%Inh” value is 5% in the experiment with RIOK3, 0% in the experiment with RIPK1, 43% in the experiment with RIPK2 and 0% with RIPK4.
